Hits are enriched below; roughly 9.4% of the tested compounds scored in any of these assays.
ALDH1A1 block: qHTS Assay for Inhibitors of Aldehyde Dehydrogenase 1 (ALDH1A1); Purified ALDH1A1, NADH fluorescence, propionaldehyde substrate; Potency, µM (series often up to 75.3 µM), for inactives: at the highest dose activity, negative = inhibition, most hits filed as inhibitors; 220,000 compounds, 7.3% hits; active = well fitted inhibition curve with a large enough effect, not every such curve was filed as active; inconclusive = small, poorly fitted or top-dose-only effect, or another doubt; inactive = no such curve, though single readings can be large or run the other way;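 note: potency is the fitted concentration of half-maximal effect; plate controls were no enzyme wells and a reference inhibitor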
Target sequence (P00352 whole entry, looked up): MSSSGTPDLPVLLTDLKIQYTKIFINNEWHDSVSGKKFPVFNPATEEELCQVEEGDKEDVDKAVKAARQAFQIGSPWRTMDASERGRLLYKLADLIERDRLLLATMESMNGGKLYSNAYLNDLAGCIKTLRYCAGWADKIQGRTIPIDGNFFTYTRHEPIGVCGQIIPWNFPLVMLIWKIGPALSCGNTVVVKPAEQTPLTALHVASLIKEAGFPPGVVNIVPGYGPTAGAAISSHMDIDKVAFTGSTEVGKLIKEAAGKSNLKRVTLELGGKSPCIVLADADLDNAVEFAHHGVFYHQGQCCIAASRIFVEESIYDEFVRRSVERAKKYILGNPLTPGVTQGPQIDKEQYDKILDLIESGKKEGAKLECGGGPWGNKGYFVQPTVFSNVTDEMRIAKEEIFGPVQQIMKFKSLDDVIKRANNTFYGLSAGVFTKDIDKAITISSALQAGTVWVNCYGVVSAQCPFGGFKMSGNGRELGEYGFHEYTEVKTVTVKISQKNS
HTT cytoprotect: qHTS Multiplex Assay to Identify Dual Action Probes in a Cell Model of Huntington: Cytoprotection (ATP); PC12 HTT-Q103 induced, cytoprotection, ATP luminescence, 40 h; Potency, µM (series often up to 56.4 µM), without a hit: cytoprotection (ATP increase), usual class: activators; 230,000 compounds, 0.14% hits; note: potency is the fitted concentration of half-maximal effect; % of control where 0% means no effect; nearly all actives have a fitted effect of over 45% in size
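ATP quantification (ATPlite) reports survival of PC12 cells in which tebufenozide, 100 nM final, switches on Htt exon 1 with 103 glutamines linked to GFP; compounds are titrated.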
HttQ103 aggreg: qHTS Multiplex Assay to Identify Dual Action Probes in a Cell Model of Huntington: Aggregate Formation (GFP). PC12 HttQ103-GFP aggregates, Acumen cytometry, 40 h. Potency, µM (top dose mostly 46.1 µM), without a hit: top-dose activity change, negative = inhibition, most hits filed as inhibitors. 220,000 compounds, 1.1% hits; note: potency is the fitted concentration of half-maximal effect; % is set by controls: 0 for no effect and ±100 for the full control effect; nearly all actives have a fitted effect of over 60% in size
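Using laser scanning cytometry, GFP-positive aggregates were counted after lysis of PC12 cells induced with 100 nM tebufenozide to express HTT exon 1 Q103–GFP. Compounds were tested in titration.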
IMPase inh: qHTS Assay for Identifying the Cell-Membrane Permeable IMPase Inhibitors; Inositol monophosphatase 1 (Rattus norvegicus), P97697; CHO-M1 cells, IP1 accumulation, HTRF TR-FRET ratio; inhibition (IP1 accumulation), % at 46.1 µM; 120,000 tested, under 10 active; active = well fitted curve in the direction sought with a large enough effect in the signal ratio, not every such curve was filed as active; inconclusive = small, poorly fitted or top-dose-only effect, or a change in a side signal; inactive = no such curve, though single readings can be large or run the other way; the % refers to the signal ratio;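 note: cells stimulated with carbachol in lithium chloride buffer; plate controls were DMSO basal wells for no effect and reference inhibitor wells for full effect; higher means more IMPase inhibition seen as more IP1 and lower FRET ratio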
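In this qHTS, compounds (final up to 46 uM) act on CHO-M1 cells that are then activated through the M1 receptor with carbachol, in pH 7.4 buffer containing 50 mM LiCl, for 30 min. IP1 accumulation is quantified by the IP-One immunoassay.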
IMPase Li inh: qHTS Assay for Identifying the Cell-Membrane Permeable IMPase Inhibitors: Potentiation with Lithium; 210,000 compounds, 0.35% hits; AID 1457, 2008; Potency, µM (top dose mostly 59.4 µM), for inactives: top-dose activity, negative = IMPase inhibition, actives largely listed as inhibitors; CHO-M1 cells, IP1 TR-FRET (IP-One), carbachol + lithium;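 note: IP1 builds up when IMPase is blocked and the TR-FRET signal falls; potency is the fitted concentration of half-maximal effect; plate controls were basal vehicle for no effect and high inhibitor control for full effect; nearly all actives have a fitted effect of over 50% in size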
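CHO-M1, 2000 cells/well, 16–30 h culture; cpd + low Li+, 30 min 37C; lysis with d2-IP1/Eu-anti-IP1 Ab, 10 min RT; TR-FRET 665/620 ratio and 620 channel; AC50 via Hill.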
HPGD block: qHTS Assay for Inhibitors of HPGD (15-Hydroxyprostaglandin Dehydrogenase) | 150,000 compounds, 4.3% hits | 15-hydroxyprostaglandin dehydrogenase [NAD(+)] (Homo sapiens), P15428 | AID 894, 2007 | Potency, µM, for the others: at the top dose activity change, negative = inhibition, hits mostly inhibitors | purified HPGD, NADH fluorescence kinetic, PGE2 substrate; active = well fitted inhibition curve with a large enough effect, not every such curve was filed as active; inconclusive = small, poorly fitted or top-dose-only effect, or another doubt; inactive = no such curve, though single readings can be large or run the other way; note: potency is the fitted concentration of half-maximal effect; % is set by controls: 0 for no effect and ±100 for the full control effect
Target sequence (P15428 whole entry, looked up): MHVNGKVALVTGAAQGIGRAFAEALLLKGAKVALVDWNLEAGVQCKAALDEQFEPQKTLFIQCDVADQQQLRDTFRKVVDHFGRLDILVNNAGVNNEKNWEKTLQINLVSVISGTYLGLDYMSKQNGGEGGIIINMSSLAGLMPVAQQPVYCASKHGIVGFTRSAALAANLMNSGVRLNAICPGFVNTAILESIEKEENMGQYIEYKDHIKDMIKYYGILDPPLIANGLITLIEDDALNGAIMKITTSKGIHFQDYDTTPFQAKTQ
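20 nM HPGD preincubated 15 min at room temperature with compound in 50 mM Tris-HCl pH 8, 0.01% Tween 20. Started with 1 mM NAD+ and 30 uM prostaglandin E2; NADH fluorescence (360/450 nm) read 5 times over 30-s intervals, last minus first.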
* hit, by the source's call; ? = inconclusive; . = no result given; [ ] = another dose, or the depositor's remark. Unless noted, calls come from the whole dose curve; as a rule, active = well fitted curve in the direction sought with a large enough effect; inconclusive = small, poorly fitted or top-dose-only effect, or another doubt; inactive = no such curve, though single readings can be large; an effect the other way counts as inactive or inconclusive.

SMILES	ALDH1A1 block	HTT cytoprotect	HttQ103 aggreg	IMPase inh	IMPase Li inh	HPGD block
COc1cccc(Nc2nc3ccc(C(=O)c4ccccc4)cc3n3c(C)nnc23)c1	.	.	.	1	.	.
CC(C)(C)C1CCC2(CC1)NC(=S)N(c1ccccc1)N2 (centres undefined)	?	-7%[10 µM]	12%	-7	10%	11µM*
CC(=O)c1ccc(NC(=O)C(C)n2c3ccccc3c3nc(=O)cc(C)n32)cc1 (centres undefined)	.	-27%[10 µM]	-31%[9.22 µM]	.	.	.
Cc1cccc(-n2nnnc2SCC(=O)c2cc(C)n(CC3CCCO3)c2C)c1 (centres undefined)	7.9µM*	-20%	16%	16	4%[38.3 µM]	-10%
CC(=O)NCc1c(I)c(NC(C)=O)c(I)c(C(=O)O)c1I	-8%	?	-10%	.	10%	-8%
CC(C)C(OC(=O)c1ccco1)C(=O)NCc1ccccc1 (centres undefined)	0%	19%[10 µM]	-8%	6	23%[38.3 µM]	13µM*
CCCCN(CC)C(=S)Nc1ccc2nc(N3CCN(C)CC3)cc(C)c2c1	?	2%[10 µM]	6%	.	4%	.
COC(=O)CC[C@H](N)C(=O)O	.	-17%	1%	.	.	.
CC1=C(C(=O)c2ccccc2)C(c2cccc([N+](=O)[O-])c2)NC(=S)N1 (centres undefined)	1.1µM*	-12%	-3%	.	11%	.
Cc1ccc(CN2C(=O)C[C@@H](NS(=O)(=O)c3ccc4ccccc4c3)C/C=C\C2c2ccc(C)cc2)cc1 (some centres undefined)	22µM*	.	.	.	-1%	-7%
CCOC(=O)C1CCN(C(=O)COC(=O)c2ccc(Br)o2)CC1	-8%	-4%[10 µM]	11%	7	-27%[38.3 µM]	-26%
O=C(Nc1ccc(N2CCN(C(=O)c3cccs3)CC2)c(Cl)c1)c1cccnc1	-14%	.	?	.	11%	.
O=C(Cc1ccccc1)c1nnc(-c2ccccc2)o1	8.9µM*	-47%	-11%	.	6%	.
CC1(c2ccc3noc(-c4ccc(Cl)cc4)c3c2)OCCO1	?	-10%	12%	16	-9%[38.3 µM]	-23%
CCCN1Cc2cccc(C(=O)NCCCOC(C)C)c2C1=O	22µM*	-6%	-1%	7	18%[38.3 µM]	-10%
OC[C@H]1O[C@@](CO)(O[C@H]2O[C@H](CO)[C@@H](O)[C@H](O)[C@H]2O)[C@@H](O)[C@@H]1O	.	11%	25%	.	.	.
COc1ccc(N=C/C=C2\C=C(c3ccccc3)OC(C)(C)O2)cc1	2.2µM*	20%[10 µM]	?	14	22%	-29%
N=C(N)S/C=C\C(=O)O	7.9µM*	?	.	-2	9%	35µM*
CCOc1ccc(CCNC(=O)CSc2nn(-c3ccc(C)c(Cl)c3)c(=S)s2)cc1OCC	28µM*	7%[10 µM]	15%	?	10µM*	-25%
COC(=O)CSC1=NS(=O)(=O)c2ccccc21	-6%	-1%[1.9 µM]	12%	-3	21%[38.3 µM]	22µM*
COC(=O)c1c(NC(=O)CSc2nnnn2-c2ccccc2)sc2c1CCC(C(C)(C)C)C2 (centres undefined)	13µM*	-12%	-12%	3	1%[38.3 µM]	-17%
Cc1occc1-c1nnc(SCC(=O)N2CCc3ccccc32)o1	0.79µM*	-14%[10 µM]	-3%	-1	17%[38.3 µM]	-12%
CC(C)(C)C(=O)[C@@H]1[C@@H]2C(=O)N(c3ccc4c(c3)OCCO4)C(=O)[C@@H]2C2c3ccccc3C=CN21 (some centres undefined)	?	-24%	0%	-1	6%[38.3 µM]	?
Cc1ccc2cc(S(=O)(=O)NCCCN3CCOCC3)ccc2c1	2%	-2%[10 µM]	-12%[9.22 µM]	.	6%	.
Brc1ccc(-c2nnc3n2CCCCC3)cc1	13µM*	-7%[10 µM]	-16%	4	27%[38.3 µM]	7.1µM*
SMILES	ALDH1A1 block	HTT cytoprotect	HttQ103 aggreg	IMPase inh	IMPase Li inh	HPGD block
CCN(CC)S(=O)(=O)c1cccc(C(=O)OCC(=O)Nc2ccc3c(c2)c2ccccc2n3CC)c1	22µM*	17%[10 µM]	31%	.	0%	-26%
O[C@@H](c1cc(-c2ccccc2)nc2c1ccc1ccccc12)[C@@H]1CCCCN1	.	-4%[10 µM]	.	.	.	.
COc1ccccc1/C=C/C(=O)Nc1nc(N)n(-c2ccccc2)n1	.	6%[10 µM]	5%[9.22 µM]	.	.	.
Cc1ccc(-n2c(=O)c3ccc(C(=O)NCc4ccco4)cc3n(CC(=O)Nc3ccc(C)c(F)c3)c2=O)cc1	.	.	.	-8	.	.
CC(=O)OC[C@H]1O[C@@H](O/N=C(\C)CCN2CCc3nc(-c4ccccc4)c(-c4ccccc4)cc3C2)[C@H](OC(C)=O)[C@@H](OC(C)=O)[C@H]1OC(C)=O	-1%[13.5 µM]	?	.	.	.	.
O=C(CSc1nc2cc(Cl)c(Cl)cc2[nH]1)c1ccc2c(c1)OCO2	.	-5%[10 µM]	15%[9.22 µM]	.	.	.
Cc1ccc(-n2nnnc2C(Cl)c2nnnn2-c2ccc(C)cc2)cc1	-3%	-2%[10 µM]	?	3	7%	5µM*
COc1cc(CNc2nc(C)c([N+](=O)[O-])c(C)c2C#N)cc(OC)c1	4µM*	-6%[10 µM]	?	?	27%[38.3 µM]	-6%
Cc1nc2c3ccccc3nc(SCC(=O)c3ccc(Cl)cc3)n2n1	0%	-17%[10 µM]	-1%	.	21%	-8%
COC(=O)c1sccc1NC(=S)N1CCCCC1	7.9µM*	-10%	2%	-1	28%[38.3 µM]	?
O=c1[nH]c(-c2cccnc2)nc2ccccc12	12%	19%[10 µM]	5%	-12	0%	18µM*
O=C(CSc1nnnn1Cc1ccccc1)NCCc1ccccc1	?	2%	10%	2	11%[38.3 µM]	-5%
O=C(O)c1ccc(Cl)cc1Cl	-9%	-10%	.	.	9%	-11%
CCN1CCCC1Cn1c(-c2ccccc2)nc2c(NCCOC)nc(C)nc21 (centres undefined)	?	9%	.	.	3%	?
Cc1onc(-c2ccccc2)c1C(=O)Nc1ccc(S(=O)(=O)N2CCCCC2)cc1	-6%	2%	-20%	-2	4%	-1%
N=C(N)SCCc1ccc(OCc2ccc([N+](=O)[O-])cc2)cc1	?	?	.	9	38%	-12%
CCCCCC(=O)N1CCN(CCN=CC2=C(O)CC(c3ccc(OC)cc3)CC2=O)CC1 (centres undefined)	?	-8%	-13%	-11	3%[38.3 µM]	-17%
CC(C)Nc1cccnc1N1CCN(C(=O)c2cc3cc(NS(C)(=O)=O)ccc3[nH]2)CC1	.	-1%	11%	.	.	.
